The values below come from PubChem BioAssay AID651718 (The Scripps Research Institute Molecular Screening Center, 2012).

The campaign covered roughly 360,000 compounds. About 2,700 (0.75%) were called active. Many of the other results were omitted from the sample, so actives are more common in it than they were. Values without a mark were called inactive. No stated cut-off is given here; in the data, active means inhibition above about 4.5%; inactive means the rest.

The test deals with Methionine sulfoxide reductase A (Bos taurus). In words: inhibition of methionine sulfoxide reductase A – biochemical, absorbance, bovine, HTS, primary screen (AID 651718).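 Further: 0% = vehicle wells with enzyme and 100% = reference inhibitor wells.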 Conditions: purified bovine MsrA, absorbance read-out; at 15.5 µM; active compounds read high.
Usually inhibition stands for the relative decrease from the control value, in per cent. Turning to `Cc1c(C(=O)NNC(=O)c2ccncc2)oc2ccccc12`, the inhibition was 0.46%.

For the molecule `Cc1ccc2nc(CN(C)C(=O)[C@@H](Cc3ccccc3)NC(=O)[C@H]3O[C@@H](n4ccc(=O)[nH]c4=O)[C@H](O)[C@@H]3O)[nH]c2c1`, the inhibition was 0.5%.

Regarding `Brc1ccc(COCCc2cn(Cc3ccccc3)c3ccccc23)cc1`, the inhibition was -0.08%.

Turning to `CCc1nnc(NC(=O)c2ccco2)s1`, the inhibition is 2.11%.

Consider `CCn1cnc2scc(-c3ccc(C)c(C)c3)c2c1=O`, for which the inhibition was 0.83%.

With `CCOc1cc(/C=C2\C(=N)N3N=C(C)SC3=NC2=O)ccc1OCCOc1ccccc1`, the inhibition was -1.53%.

As to `CC(=O)Nc1ccc2c3c(ccc([N+](=O)[O-])c13)CC2`, the inhibition was 0.76%.

With `COc1ccc(-c2ccc(OC(=O)NC3CCS(=O)(=O)C3)cc2)cc1` (configuration not stated), the inhibition is -0.4%.

With `CCOc1cc(/C=N/NC(=O)CN2CCCCC2)ccc1O`, the inhibition is 0.86%.

In the case of `O=[N+]([O-])c1ccc(N=NNc2ccc([N+](=O)[O-])cc2)cc1`, the inhibition was 0.99%.

On to `C#CCN([C@@H](C)C(=O)OCC)S(=O)(=O)c1ccc(Br)cc1F`, for which the inhibition is -0.88%.

With `O=C(NCc1ccccc1)[C@H]1CCCN1C(=O)[C@H]1CCCN1C(=O)N1CCOCC1`, the inhibition was -0.41%.

As to `COC(=O)C1=C(C)N(Cc2cccc(C(F)(F)F)c2)C(=NCc2cccc(C(F)(F)F)c2)NC1c1ccccc1C(F)(F)F` (configuration not stated), the inhibition is -1.33%.

For `COc1cccc(C2/C(=C(/O)c3ccc(F)cc3)C(=O)C(=O)N2CCN(C)C)c1` (configuration not stated), the inhibition was 2.59%.

`CC(C)OP(=O)(OC(C)C)C(Nc1ccccc1)c1cccc([N+](=O)[O-])c1` (configuration not stated): the inhibition was 1.56%.

With `O=S1(=O)c2ccc(Br)cc2-n2nncc2CN1Cc1cccc(Cl)c1`, the inhibition is 0.62%.

Take `O=c1[nH]c2ccc(S(=O)(=O)N3CCCC3)cc2[nH]1`: the inhibition is -0.78%.

Turning to `CN(Cc1ccccc1)C(=O)[C@@H]1CCCN1C(=O)[C@@H]1CCCN1C(=O)c1c(F)cccc1F`, the inhibition is 1.12%.

For the molecule `CC(C)CNc1cccc2c1S(=O)(=O)N[C@H](CC(C)C)CO2`, the inhibition was 2.13%.

Consider `Cc1cc(NCc2ccco2)n2c(nc3ccccc32)c1C#N`, for which the inhibition was -0.85%.

As to `CC(C)(C)NC(=O)CSc1nnc(NC(=O)CCc2ccccc2)s1`, the inhibition is 0.59%.

As to `CC[C@H](NC(=O)[C@H](Cc1ccccc1)NC(=O)[C@H]1O[C@@H](n2cnc3c(=O)[nH]c(N)nc32)[C@H](O)[C@@H]1O)c1ccccc1`, the inhibition was 0.98%.

For the molecule `NC(=O)C1(Nc2ccc([N+](=O)[O-])cc2)CCCC1`, the inhibition was 1.4%.

Turning to `O=C(N/N=C/c1ccc(Br)o1)c1cncc(Br)c1`, the inhibition was 4.63% (active).

In the case of `C=CC1=CCN(S(=O)(=O)C(C)(C)C)[C@@H]1CCO`, the inhibition is -1.1%.

Turning to `COc1ccc(C2C(C(C)=O)=C(O)C(=O)N2CCc2c[nH]c3ccccc23)cc1` (configuration not stated), the inhibition is 2.78%.

Turning to `Oc1oc(-c2ccccc2Br)nc1/C=N/c1ccccn1`, the inhibition is 2.4%.

On to `Cc1ccc(OCCCC(=O)Nc2ccc(S(=O)(=O)Nc3cc(C)nc(C)n3)cc2)cc1`, for which the inhibition is 0.56%.

With `O=C(COC(=O)CCC(=O)c1cccs1)NCc1ccco1`, the inhibition was -1.07%.

Consider `CC(=O)c1ccc(N2CCN(CC(=O)Nc3ccccc3N3CCOCC3)CC2)cc1`, for which the inhibition is 4.88% (active).

As to `Cc1ccc(/C=N/NC(=S)NC2CCCCC2)o1`, the inhibition was 4.73% (active).

For `Oc1ccc(/C=N/Nc2ccc(C(F)(F)F)cn2)cc1O`, the inhibition is 7.63% (active).

`Cc1cc(C)cc(OCC(=O)NNC(=O)c2cc3ccccc3oc2=O)c1`: the inhibition was 0.25%.

For the molecule `COc1ccc(C2=NS(=O)(=O)N(C)C(C(=O)NC(C)c3ccccc3)=C2)cc1` (configuration not stated), the inhibition is 4.29%.

On to `Cc1cc(C)nc(NC2=NCC(=O)N2c2ccc(Cl)cc2)n1`, for which the inhibition is 3.92%.

Regarding `COc1ccccc1CNS(=O)(=O)c1cc2c3c(c1)CCC(=O)N3CCC2`, the inhibition was 0.88%.

For `Cc1cc(C)c(S(=O)(=O)NCCCN2CCOCC2)cc1Br`, the inhibition is -0.29%.

`CCOC(=O)N1CCN(C(=O)C[C@H]2C[C@@]3(C(=O)OC)C(=C[C@H](C4CCCC4)O[C@@H]3C)N(Cc3ccccc3)C2=O)CC1`: the inhibition was -0.08%.

For the molecule `CCc1nnc(NS(=O)(=O)c2ccc(NC(=O)c3cccc(OC(F)(F)C(F)F)c3)cc2)s1`, the inhibition was -0.35%.

`NC(=S)N/N=C/c1ccc([N+](=O)[O-])cc1`: the inhibition is 5.41% (active).

For the molecule `Cc1ccc(S(=O)(=O)Nc2nc(C)cc(N/N=C/c3ccc(O)cc3)n2)cc1`, the inhibition was 9.28% (active).

Turning to `CCOC(=O)C1=C(C(=O)OCC)C2N(Cc3ccc(C#N)cc3)c3ccccc3[C@@]23C[C@@H](C(=O)OC)N(S(=O)(=O)c2ccc(F)cc2)C3=N1` (some centres not stated), the inhibition was 1.03%.

Regarding `CC(=O)C1=C(O)C(=O)N(c2ccc(Br)cc2)C1c1ccc([N+](=O)[O-])cc1` (configuration not stated), the inhibition was 3.13%.

With `Cc1ccc2nc(-c3ccc(CN4CCC(n5cc(-c6ccccc6)[nH]c5=O)CC4)cc3)c(-c3ccccc3)nc2c1`, the inhibition is 1.47%.

Take `CC1(C(=O)NS(=O)(=O)c2cccc(OC(F)F)c2)CCN1C(=O)C1CC1` (configuration not stated): the inhibition was 0.29%.

On to `NC(=S)NN=Cc1ccc(OC(=O)COc2cc(Cl)c(Cl)cc2Cl)cn1`, for which the inhibition is 4.84% (active).

For `O=C(NCc1ccccc1)[C@@H]1CCCN1C(=O)[C@H]1CCCN1C(=O)c1cccc(Cl)c1`, the inhibition is -0.24%.

Regarding `COC(=O)Nc1nc2ccc(C(=O)C3CC3)cc2[nH]1`, the inhibition was 1.54%.

Consider `CN(c1ccccc1)S(=O)(=O)c1ccc2[nH]c(=O)[nH]c2c1`, for which the inhibition was 14.1% (active).

`Cc1ccc(S(=O)(=O)N(C)c2ccc(OCC(=O)OCc3ccc(C#N)cc3)cc2)cc1`: the inhibition is 7.12% (active).

For `CC(Oc1ccccc1[N+](=O)[O-])C(=O)N/N=C/c1ccoc1` (configuration not stated), the inhibition is 1.1%.

On to `CCOc1cc(/C=C2\SC(N3CCCCC3)=NC2=O)ccc1O`, for which the inhibition is 4.93% (active).
